Compounds with a hit are over-represented: about 18% of the library has one in this group of screens.
CtBP-E1A blk = qHTS Assay for Inhibitors of the CtBP/E1A Interaction | CtBP / adenovirus E1A interaction (AlphaScreen) | AlphaScreen GST-E1A/His-CtBP binding, 1536-well; stronger effect = lower value | activity change, % (test concentration not listed) | 340,000 tested, 0.49% active; in the data active = activity change below about -65%; inconclusive = mostly about -30% to -63%
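Homogeneous bead-based format: GST-tagged E1A captured on glutathione donor beads, His-tagged CtBP on nickel acceptor beads; compounds precede bead addition by 2 h at 37 °C.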
TDP1 block = qHTS Assay for Inhibitors of Tyrosyl-DNA Phosphodiesterase (TDP1); Tyrosyl-DNA phosphodiesterase 1 (Homo sapiens), Q9NUW8; recombinant TDP1, AlphaScreen DNA substrate cleavage; Potency, µM (series often up to 130 µM), without a hit: at the top dose activity change, negative = inhibition, hits mostly inhibitors; 350,000 tested, 0.28% active; AID 485290, 2010; note: potency is the fitted concentration of half-maximal effect; nearly all actives have a fitted effect of over 40% in size
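Compounds were preincubated with Tdp1 (1 nM final) for 15 min at room temperature before substrate (15 nM final) started a 5 min reaction; beads (10 ug/ml final) were then added for 10 min before AlphaScreen detection.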
IL1B secr inh = qHTS for Inhibitors of Inflammasome Signaling: IL-1-beta AlphaLISA Primary Screen | THP-1 LPS/ATP IL-1B secretion, AlphaLISA, 16 h; stronger effect = lower value | activity change, % at 57.5 µM | 360,000 tested, 4.7% active | AID 743279, 2014; in the data active = activity change below about -50%; inconclusive = mostly about -30% to -49%
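Secreted IL-1B measured by AlphaLISA bead assay after 16 h compound exposure of THP-1 cells; compounds (final up to 57.5 uM) added 1 h before LPS (250 ng/mL) and ATP (1.25 mM) stimulation; lower signal means less secretion.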
TDP1 cell noCPT = qHTS for Inhibitors of human tyrosyl-DNA phosphodiesterase 1 (TDP1): qHTS in cells in absence of CPT; DT40 Tdp1-/- hTDP1 cells, no CPT, ATP luminescence, 48 h; Potency, µM (series often up to 46.2 µM), for the others: at the top dose activity change, negative = growth inhibition, actives largely listed as inhibitors; 420,000 tested, 15% active; note: potency is the fitted concentration of half-maximal effect; nearly all actives have a fitted effect of over 55% in size
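Chicken DT40 Tdp1-/- cells stably complemented with human TDP1 were seeded at 400 cells/well with DMSO in place of 20 nM camptothecin. After compound pinning, cells grew at least 48 hr at 37 °C; viability read by CellTiter-Glo luminescence.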
DT40 TDP1 CPT = qHTS for Inhibitors of human tyrosyl-DNA phosphodiesterase 1 (TDP1): qHTS in cells in presence of CPT; chicken DT40 Tdp1-/-;hTDP1 cells + 20 nM CPT, ATP luminescence, 48 h; Potency, µM (top dose mostly 46.2 µM), for the others: top-dose activity change, negative = growth inhibition, usual class: inhibitors; 420,000 tested, 12% active; note: potency is the fitted concentration of half-maximal effect; nearly all actives have a fitted effect of over 55% in size
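Chicken DT40 Tdp1-/- cells complemented with human TDP1, 400 cells/well, exposed to compounds plus 20 nM camptothecin for at least 48 h at 37 C; viability read as ATP content by CellTiter-Glo luminescence.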
Six1-Eya2 inh = qHTS Assay for Inhibitors of the Six1/Eya2 Interaction. Homeobox protein SIX1 (Homo sapiens) + Protein phosphatase EYA2 (Homo sapiens), …. AlphaScreen GST-Six1/His-Eya2 binding, biochemical; stronger effect = lower value. activity change, % (test concentration not listed). 360,000 tested, 0.56% active. AID 651725, 2012; in the data active = activity change below about -65%; inconclusive = mostly about -30% to -63%
Target sequence (O00167 whole entry, looked up): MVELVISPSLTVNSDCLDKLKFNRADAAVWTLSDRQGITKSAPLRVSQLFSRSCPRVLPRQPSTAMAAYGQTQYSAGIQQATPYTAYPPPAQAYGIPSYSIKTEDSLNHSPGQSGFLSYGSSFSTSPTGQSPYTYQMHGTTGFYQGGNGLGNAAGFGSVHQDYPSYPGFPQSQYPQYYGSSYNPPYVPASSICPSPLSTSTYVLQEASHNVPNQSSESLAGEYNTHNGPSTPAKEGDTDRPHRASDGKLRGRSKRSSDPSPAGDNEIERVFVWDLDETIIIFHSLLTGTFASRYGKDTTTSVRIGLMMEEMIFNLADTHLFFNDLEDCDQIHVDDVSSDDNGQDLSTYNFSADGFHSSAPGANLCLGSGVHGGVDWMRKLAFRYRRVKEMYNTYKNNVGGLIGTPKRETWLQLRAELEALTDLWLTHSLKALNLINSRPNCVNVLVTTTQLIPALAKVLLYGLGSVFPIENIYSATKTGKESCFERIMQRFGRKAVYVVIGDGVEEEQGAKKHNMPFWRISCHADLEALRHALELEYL
Target sequence (Q15475 whole entry, looked up): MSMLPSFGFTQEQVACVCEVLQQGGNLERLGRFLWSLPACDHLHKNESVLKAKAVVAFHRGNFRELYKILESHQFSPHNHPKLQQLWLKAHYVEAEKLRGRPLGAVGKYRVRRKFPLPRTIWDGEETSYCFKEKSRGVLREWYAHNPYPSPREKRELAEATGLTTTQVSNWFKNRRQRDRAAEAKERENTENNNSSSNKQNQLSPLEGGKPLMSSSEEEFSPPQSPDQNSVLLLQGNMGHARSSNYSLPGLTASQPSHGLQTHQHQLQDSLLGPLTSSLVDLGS
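AlphaScreen with GST-Six1 and His-Eya2 (5X mix: 250 nM and 500 nM), glutathione donor and nickel acceptor beads; buffer 50 mM Tris pH 8.0, 300 mM NaCl, 1 mM TCEP; 1 h at 37 C in the dark.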
The depositor's hits bear a star; ! = a repeat was not active; [ ] = another dose, or the depositor's remark. Unless noted, calls come from the whole dose curve; as a rule, active = well fitted curve in the direction sought with a large enough effect; inconclusive = small, poorly fitted or top-dose-only effect, or another doubt; inactive = no such curve, though single readings can be large; an effect the other way counts as inactive or inconclusive. % is set by controls: 0 for no effect and ±100 for the full control effect.

CCc1ccc(N2C(=O)NC(=O)/C(=C/c3cccn3CCOc3ccc(C)cc3)C2=O)cc1 was read as CtBP-E1A blk 2, TDP1 block 5%, IL1B secr inh -16, TDP1 cell noCPT inconclusive, DT40 TDP1 CPT 26µM* and Six1-Eya2 inh -5.
`O=P(c1ccccc1)(c1nc2ccccc2s1)N1CCOCC1` (centres undefined) gave CtBP-E1A blk 6, TDP1 block 3%, IL1B secr inh -12, TDP1 cell noCPT -6%, DT40 TDP1 CPT -1% and Six1-Eya2 inh 1.
Screening O=Cc1c(C(=O)O)n(Cc2ccccc2Cl)c2ccccc12 returned CtBP-E1A blk 8, TDP1 block -1%, IL1B secr inh -1, TDP1 cell noCPT 17%, DT40 TDP1 CPT 0% and Six1-Eya2 inh 7.
CCCCN1C(=O)NC(=O)C2(Cc3cc(C)ccc3N(C)C2)C1=O (centres undefined) was read as CtBP-E1A blk -12, TDP1 block 12%, IL1B secr inh 9, TDP1 cell noCPT 13µM*, DT40 TDP1 CPT inconclusive and Six1-Eya2 inh -9.
For O=c1c2ccccc2nc(-c2ccc(Cl)cc2Cl)n1-c1nccs1 the results were CtBP-E1A blk -3, TDP1 block -3%, IL1B secr inh 0, TDP1 cell noCPT 13µM*, DT40 TDP1 CPT inconclusive and Six1-Eya2 inh 5.
`CC(CNC(=O)CCS(=O)(=O)c1ccc2c(c1)oc(=O)n2C)c1ccccc1` (centres undefined) gave CtBP-E1A blk 11, TDP1 block 3%, IL1B secr inh 20, TDP1 cell noCPT 33%, DT40 TDP1 CPT -12% and Six1-Eya2 inh 1.
COc1cccc(-c2nn3c(=O)cc(CN4CCN(C(=O)COc5ccccc5C)CC4)nc3s2)c1 was read as TDP1 block 3%, TDP1 cell noCPT 23µM* and DT40 TDP1 CPT inconclusive.
CCC(=NCCCn1ccnc1)c1c(O)n(-c2ccccc2)c(=O)[nH]c1=O was read as CtBP-E1A blk 6, TDP1 block 0%, IL1B secr inh 2, TDP1 cell noCPT -1%, DT40 TDP1 CPT 8% and Six1-Eya2 inh 5.
`CC(C)COP(=O)(c1ccc(N(C)C)cc1)C(O)c1ccc(Br)cc1` (centres undefined) gave CtBP-E1A blk 1, IL1B secr inh -12, TDP1 cell noCPT -26%, DT40 TDP1 CPT inconclusive and Six1-Eya2 inh 0.
For CC(=O)OC1C[C@H](O[C@@H]2C(O)C[C@H](O[C@@H]3C(O)C[C@@H](OC4CC[C@]5(C)C(CCC6C5CC(O)[C@@]5(C)C(C7=CC(=O)OC7)CC[C@@]65O)C4)OC3C)OC2C)O[C@H](C)[C@H]1O[C@H]1OC(CO)C(O)C(O)C1O (some centres undefined) the results were TDP1 block 10%[56.1 µM].
Screening OC(Cc1ccccc1)(c1ccccc1)C1CN2CCC1CC2 (centres undefined) returned CtBP-E1A blk 1, TDP1 block 4%, IL1B secr inh -14, TDP1 cell noCPT 16µM*, DT40 TDP1 CPT 15µM* and Six1-Eya2 inh 0.
`CN(Cc1ccccc1)C(=O)Cn1c(=O)oc2cc(S(=O)(=O)NCc3ccccc3)ccc21` gave CtBP-E1A blk 4, TDP1 block 0%, IL1B secr inh 0, TDP1 cell noCPT 21µM*, DT40 TDP1 CPT 15µM* and Six1-Eya2 inh -3.
Screening CCN1C(=O)/C(=C/c2ccc(N(CC)CC)cc2OC)C(=O)NC1=S returned CtBP-E1A blk 15, TDP1 block 1%, IL1B secr inh -55*, TDP1 cell noCPT -17%, DT40 TDP1 CPT inconclusive and Six1-Eya2 inh -2.
`CC(=O)C1CCC2C3C(N4CC4)CC4=CC(=O)CCC4(C)C3CCC12C` (centres undefined) gave CtBP-E1A blk 1, IL1B secr inh -2, TDP1 cell noCPT 4.6µM*, DT40 TDP1 CPT 3.7µM* and Six1-Eya2 inh -1.
For COC(=O)C1=C(c2ccc(S(C)(=O)=O)cc2)C[C@@H]2CC[C@H]1N2C(=O)NCc1ccc(F)cc1 the results were CtBP-E1A blk 6, IL1B secr inh 41, TDP1 cell noCPT -14%, DT40 TDP1 CPT 0% and Six1-Eya2 inh -4.
`Clc1ccc(C(c2ccccc2)c2ncc[nH]2)cc1` (centres undefined) gave CtBP-E1A blk -6, TDP1 block 3%, IL1B secr inh -19, TDP1 cell noCPT inconclusive, DT40 TDP1 CPT -15% and Six1-Eya2 inh -8.
Screening CSC(=S)NCc1c[nH]c2ccccc12 returned TDP1 block 10%.
O=P(NS(=O)(=O)c1ccc(Cl)cc1)(Oc1ccccc1)Oc1ccccc1 was read as CtBP-E1A blk -7, TDP1 block 0%, IL1B secr inh 16, TDP1 cell noCPT 4%, DT40 TDP1 CPT 13% and Six1-Eya2 inh -6.
Screening C[C@@H]([C@H](O)c1ccccc1)N(C)C returned TDP1 cell noCPT -10% and DT40 TDP1 CPT 2%.
`CCCCCCC(=O)N/N=C/c1c(O)n(C(C)CC)c(=S)[nH]c1=O` (centres undefined) gave TDP1 block 10%, IL1B secr inh 220, TDP1 cell noCPT 9.2µM*, DT40 TDP1 CPT 13µM* and Six1-Eya2 inh -5.
Screening Clc1cccc(SC2CCNCC2)n1 returned TDP1 block 9%, TDP1 cell noCPT inconclusive and DT40 TDP1 CPT -4%.
`CS(=O)(=O)N1CCC2(CCCN(Cc3ccncc3)C2)CC1` gave TDP1 cell noCPT -3% and DT40 TDP1 CPT 0%.
For CC(=O)C1C(N2CC2)CC2C3CC=C4CC(O)CCC4(C)C3CCC21C (centres undefined) the results were CtBP-E1A blk -18, IL1B secr inh -51*, TDP1 cell noCPT 5.8µM*, DT40 TDP1 CPT 1.8µM* and Six1-Eya2 inh 3.
Cc1cc(I)ccc1Nc1c(C(=O)NOCC2CC2)cc(F)c(F)c1F was read as TDP1 block 16%.

Source: PubChem
